Results as given in PubChem BioAssay AID743445 (Broad Institute, 2014).
Screen size: about 310,000 compounds; about 1,700 (0.55%) were called active. Cut-off read from the data, not from the text of the source: active = inhibition above about 50%; inactive = the rest. What follows is part of a selection rich in actives, with near analogues and random picks from the rest.

target: Histone-lysine N-methyltransferase NSD2 (Homo sapiens) (UniProt O96028); assay: blockers of NSD2 lysine methylation activity – biochemical, AlphaScreen, single concentration, set 2, primary screen (AID 743445); conditions: NSD2 peptide methylation, 120 min, at 12.5 µM, active compounds read high
Sequence (O96028 whole entry, looked up): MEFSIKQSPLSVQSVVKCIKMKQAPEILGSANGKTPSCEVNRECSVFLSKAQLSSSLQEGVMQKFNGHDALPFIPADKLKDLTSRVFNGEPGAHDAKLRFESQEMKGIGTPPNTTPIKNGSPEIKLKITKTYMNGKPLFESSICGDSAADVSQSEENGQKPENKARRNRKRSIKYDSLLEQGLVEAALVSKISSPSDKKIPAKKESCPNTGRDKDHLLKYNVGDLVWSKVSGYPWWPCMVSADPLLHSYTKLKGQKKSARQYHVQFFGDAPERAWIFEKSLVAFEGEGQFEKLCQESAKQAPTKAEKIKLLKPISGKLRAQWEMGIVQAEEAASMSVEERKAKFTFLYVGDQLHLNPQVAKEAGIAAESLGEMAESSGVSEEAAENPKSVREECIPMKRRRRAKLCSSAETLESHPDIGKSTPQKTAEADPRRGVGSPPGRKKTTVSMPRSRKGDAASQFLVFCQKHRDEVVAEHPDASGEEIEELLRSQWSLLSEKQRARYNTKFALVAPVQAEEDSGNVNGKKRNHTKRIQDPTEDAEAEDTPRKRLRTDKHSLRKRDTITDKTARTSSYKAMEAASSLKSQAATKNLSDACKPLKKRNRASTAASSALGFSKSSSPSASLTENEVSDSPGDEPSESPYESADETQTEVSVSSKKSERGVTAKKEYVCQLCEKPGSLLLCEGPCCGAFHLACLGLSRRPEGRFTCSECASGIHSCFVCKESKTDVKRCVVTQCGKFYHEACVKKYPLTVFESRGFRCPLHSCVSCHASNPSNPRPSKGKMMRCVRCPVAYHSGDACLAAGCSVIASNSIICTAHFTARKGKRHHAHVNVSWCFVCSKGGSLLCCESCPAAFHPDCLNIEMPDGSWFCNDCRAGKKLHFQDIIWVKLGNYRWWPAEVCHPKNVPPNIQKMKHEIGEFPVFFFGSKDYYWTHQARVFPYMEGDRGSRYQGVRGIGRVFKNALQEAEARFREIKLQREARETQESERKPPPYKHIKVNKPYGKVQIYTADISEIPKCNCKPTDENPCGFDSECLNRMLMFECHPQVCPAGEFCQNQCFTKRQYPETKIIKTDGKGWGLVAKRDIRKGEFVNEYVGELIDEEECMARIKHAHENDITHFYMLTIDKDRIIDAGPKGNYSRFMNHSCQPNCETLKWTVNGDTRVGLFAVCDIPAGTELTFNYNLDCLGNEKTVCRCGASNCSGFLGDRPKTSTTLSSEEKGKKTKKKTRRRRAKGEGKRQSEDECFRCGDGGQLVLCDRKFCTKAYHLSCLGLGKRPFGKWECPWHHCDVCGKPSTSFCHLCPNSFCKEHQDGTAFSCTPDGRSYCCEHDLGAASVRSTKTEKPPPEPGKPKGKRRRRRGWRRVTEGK

SMILES | inhibition
O=C(NS(=O)(=O)c1cccs1)[C@H]1O[C@@H](n2ccc(=O)[nH]c2=O)[C@H](O)[C@@H]1O | 0.413% (inactive)
c1ccc(CNCc2ccc(CNCc3ccccc3)cc2)cc1 | 1.25% (inactive)
Cc1ccc(-n2c(SCC(=O)Nc3ccc(S(=O)(=O)Nc4nccs4)cc3)nnc2-c2ccncc2)cc1 | 6.51% (inactive)
Clc1ccc(-n2c(COc3ccccc3)nnc2SCc2nc3ccccc3[nH]2)cc1 | 1.86% (inactive)
C=CCc1cccc2cc(C(=O)NC3CCCC3)c(=O)oc12 | -2.76% (inactive)
Cc1ccc(NC(=O)c2cc(C)nn2-c2ccccc2)c(C)c1 | -1.54% (inactive)
Cc1ccc(NC(=O)C(C)Sc2nc(C)cs2)cc1 (configuration not stated) | -1.63% (inactive)
Oc1ccc(CNc2ccccc2O)cc1 | 85.7% (active)
Cc1[nH]n(-c2ccccc2)c(=O)c1N=Nc1ccccc1C(=O)N1CCCCC1 | 56.8% (active)
Cc1ccc(S(=O)(=O)N(C)C)cc1NC(=O)/C=C/c1cccs1 | 57.7% (active)
O=C(C1CCN(S(=O)(=O)c2ccccc2)CC1)N1CCN(C2CCCCC2)CC1 | 0.491% (inactive)
CCc1nc2ccc(C(=O)NCCNC(C)=O)cn2c1N(CC)Cc1cccc(Br)c1 | 1.25% (inactive)
Cc1ccc(CC2(C)C(=O)Nc3ccc(OC(F)(F)F)cc32)cc1 (configuration not stated) | -1.93% (inactive)
c1csc(-c2nnc(SCc3nc4ccccc4[nH]3)o2)c1 | -7.8% (inactive)
CC1CCN(c2ccc(C(=O)O)cc2NS(=O)(=O)c2ccc(Br)s2)CC1 | 1.4% (inactive)
CCCCN1CCN(C(=O)c2ccc3c(c2)NC(=O)C(C)(C)O3)CC1 | 8.11% (inactive)
Cc1c(CC(=O)N2CCN(C(=O)C3COc4ccccc4O3)CC2)c(=O)oc2c(O)c(O)ccc12 (configuration not stated) | 125% (active)
O=C(NCCCn1ccnc1)C1CCCN(S(=O)(=O)c2cc(Cl)ccc2Cl)C1 (configuration not stated) | -2.69% (inactive)
O=C(O)c1ccccc1/C=N/Nc1ccc(S(=O)(=O)Nc2ccc(Cl)cc2)cc1[N+](=O)[O-] | 14.9% (inactive)
Cc1coc2c(O)cc3c(c12)OC1(N2CCCCC2)C(=O)NCCCC31 (configuration not stated) | 75.1% (active)
O=C(Cn1cc(C(F)(F)F)ccc1=O)Nc1ccc2c(c1)OCCO2 | 58% (active)
Cc1nn(-c2ccccc2)c(Cl)c1/C=C/C(=O)c1ccc(O)cc1 | -0.695% (inactive)
CC(NCc1ccco1)C(=O)N1CCCCC1 (configuration not stated) | 0.508% (inactive)

SMILES | inhibition
Cc1c(NC(=O)Nc2ccccc2)cccc1[N+](=O)[O-] | -2.18% (inactive)
COc1ccccc1-c1cc(NC(C)=O)c2ncc(-c3ccc(F)cc3)n2c1 | -0.432% (inactive)
Cc1cc(=O)[nH]c(N/N=C/c2c(C)nn(-c3ccccc3Cl)c2Cl)n1 | 69.3% (active)
Cc1sc2ncnc(SCC(=O)Nc3ccc(CN4CCCC4)cc3)c2c1C | 56.5% (active)
Cc1ccc(CSc2nnc(SCC(=O)NN=Cc3cc(Br)ccc3F)s2)cc1 | -1.85% (inactive)
Cc1ccccc1NC(=O)CCOc1ccccc1 | -2.79% (inactive)
Cc1ccc(/C=N/NC(=O)c2cc3ccccc3cc2O)o1 | 50% (active)
O=C(NCc1ccco1)c1nc2ncccn2n1 | -4.87% (inactive)
Cc1ccc(-n2c(SCC(=O)Nc3cccc4ccccc34)nnc2-c2ccco2)cc1 | -0.2% (inactive)
CCOc1ccccc1Nc1nnc(SCC(=O)Nc2cc(C)on2)s1 | -5.24% (inactive)
Cc1ccccc1CS(=O)(=O)Cc1ccc(C(=O)Nc2ccc(Cl)cc2)o1 | 1.09% (inactive)
COc1cc(C(=O)Nn2c(CC(C)C)nc3ccccc3c2=O)cc(OC)c1OC | -1.2% (inactive)
CCN1CCCC1CNC(=O)c1cc2cc(OC)c(OC)cc2[nH]1 (configuration not stated) | 17.7% (inactive)
CC1CCN(CCC(=O)Nc2ccccc2)CC1 | 51.1% (active)
S=C(NCc1ccc2c(c1)OCO2)NCc1ccco1 | 4.85% (inactive)
CC(C)(C)CC(=O)Nc1nnc(SCC(=O)NCc2cccs2)s1 | 63.2% (active)
COc1ccccc1/C=C1\SC(=O)N(CCC(=O)N(C)C2CCS(=O)(=O)C2)C1=O (configuration not stated) | 2.59% (inactive)
COc1ccc(S(=O)(=O)NC(C)C)cc1C(=O)NC1CCCCC1 | 0.027% (inactive)
Cn1ncc2c(Nc3cccc4ccccc34)ncnc21 | 58.9% (active)
C=CCNC(=O)CCCOc1cccc(C)c1 | -2.74% (inactive)
C(=N/Nc1cc(N2CCOCC2)nc(N2CCOCC2)n1)/c1ccccc1 | 50.1% (active)
O=C(NNS(=O)(=O)Cc1ccccc1)c1ccc([N+](=O)[O-])cc1 | -3.19% (inactive)
Cc1ccnc(N2CCCC(C(=O)NC3CC3)C2)n1 (configuration not stated) | -1.73% (inactive)

SMILES | inhibition
O=C(CSc1nc2ccccc2n1Cc1ccccc1Cl)N/N=C\c1c[nH]c2ccccc12 | 3% (inactive)
O=C1C=C(NS(=O)(=O)c2ccccc2)C(=O)c2ccccc21 | 16.2% (inactive)
CCOC(=O)N1CCN(CCC(=O)Nc2ccccc2)CC1 | -3.41% (inactive)
O=c1[nH]c(CN2CCOCC2)nc2cc(Cl)ccc12 | 108% (active)
COc1ccc(S(=O)(=O)NCCCc2ccccc2)cc1 | -2.03% (inactive)
O=C(/C=C/c1ccc(Cl)cc1Cl)NCc1ccco1 | 57.4% (active)
COC(CNC(=O)[C@H](Cc1ccccc1)NC1(C(=O)NC2CCCCC2)CCCCC1)OC | -1.53% (inactive)
Fc1ccc2nc(COCc3nc4ccc(F)cc4[nH]3)[nH]c2c1 | -1.4% (inactive)
CCOc1ccc(-n2c(SCC(=O)Nc3cc(C)c(NC(=O)c4ccccc4)cc3OC)nnc2-c2cccc(Cl)c2)cc1 | 1.66% (inactive)
CCOc1cc(/C=C/C(=O)OCC(=O)NCCN2C(=O)CSC2=O)ccc1OCC(C)C | 128% (active)
OC(c1ccccc1)c1nc(/C=C/c2ccc(C(F)(F)F)cc2)cs1 (configuration not stated) | -1.07% (inactive)
Oc1ccc2ccccc2c1N=Nc1nccs1 | 34.1% (inactive)
OC[C@@H]1CN(Cc2cccs2)C[C@H](n2cnc3c(NC4CCCC4)ncnc32)O1 | -1.52% (inactive)
COC(=O)CC1CCc2cc(C)cc(C(CC(C)C)NC(=O)[C@H](CC(C)C)NC(=O)OCc3ccccc3)c2O1 (some centres not stated) | -2.73% (inactive)
CCOc1ccc2nc(NC(=O)C3CC3)sc2c1 | -0.715% (inactive)
Cc1cc(C)cc(NC(=O)N2CCC(N(C)CCC(C)C)CC2)c1 | 6.38% (inactive)
Cc1cc(C)cc(C(=O)NCCN2CCOCC2)c1 | 4.87% (inactive)
CCOc1ccc(/C=C/C(=O)OCC(=O)c2ccccc2OC)cc1OC | -0.606% (inactive)
CCN(CC)c1ccc(NC(=O)c2ccc(Cl)nc2)cc1 | 2.22% (inactive)
O=C(Cn1c(=O)sc2ccccc21)Nc1ccc2c(c1)OCCO2 | 6.04% (inactive)
CCOc1ccccc1C(=O)Nc1cccc(C(=O)Nc2cc(C)ccn2)c1 | 1.28% (inactive)
COc1cccc(-c2ccc3c(c2)N(Cc2ccccc2OC)C(=O)C(C)S3)c1 (configuration not stated) | -0.375% (inactive)
COc1ccc(S(=O)(=O)/N=C2\C=C(NS(=O)(=O)c3ccccc3)C(=O)c3ccccc32)cc1 | 116% (active)

SMILES | inhibition
CN(C(=O)CN1C(=O)S/C(=C\c2ccccc2F)C1=O)C1CCS(=O)(=O)C1 (configuration not stated) | 71.1% (active)
COc1ccc(-c2cc(NC=O)c3ncc(-c4cc(OC)c(OC)c(OC)c4)n3c2)c(OC)c1 | 2.63% (inactive)
CC(=O)Nc1ccc(S(=O)(=O)N2CCSCC2)cc1 | -0.875% (inactive)
CCOC(=O)C1=C(C)NC2=C(C(=O)CC(C)(C)C2)C1c1ccc2c(c1)OCO2 (configuration not stated) | 15.9% (inactive)
COC(=O)/C=C/C(=O)NCc1ccco1 | 0.685% (inactive)
Cc1ccc(C(=O)Cn2cc([N+](=O)[O-])nc2C)cc1 | 55.2% (active)
C=CCc1cccc2cc(C(=O)OCC)c(=O)oc12 | 3.09% (inactive)
CC(=O)N1CCc2cc(S(=O)(=O)NCCC(=O)N3CCCC3)ccc21 | -3.38% (inactive)
O=C(Nc1ccccc1[N+](=O)[O-])C1C(c2ccccc2)=C1c1ccccc1 | -5.32% (inactive)
CC(C)(C)c1ccc(CSc2nnc(-c3cccs3)o2)cc1 | -3.66% (inactive)
CCCCN(C=O)c1c(CC)nc2c(OCc3ccccc3C(=O)OC)cccn12 | 2.37% (inactive)
Nc1nonc1-n1nnc(C(=O)N/N=C/C2CCCCC2)c1-c1ccccc1 | 4.38% (inactive)
Cc1ccc(-c2nc(C3CCCN(S(=O)(=O)c4ccc(Br)s4)C3)no2)cc1 (configuration not stated) | -7.73% (inactive)
COc1ccc(-c2cc(-c3nnc(SCc4ccc([N+](=O)[O-])cc4)n3N)[nH]n2)cc1 | -2.18% (inactive)
C/C(CC(=O)NC(C)(C)C)=N\NC(=O)c1ccco1 | -3.83% (inactive)
O=C(NCCCN1CCOCC1)c1cc(-c2cccc(O)c2)on1 | -0.66% (inactive)
CN(CCOc1ccccc1)Cc1nc2cc(Cl)ccc2c(=O)[nH]1 | -1.91% (inactive)
O=C1Nc2cc(C(=O)N3CCC(N4CCCCC4)CC3)ccc2S/C1=C\c1ccccc1 | 50.2% (active)
COc1ccc(CSc2nnc(SCC(=O)Nc3ccccc3C(F)(F)F)s2)cc1 | 0.831% (inactive)
Oc1c(C=Nc2cccc3nsnc23)ccc2ccccc12 | 109% (active)
CCc1nc2c(OCCOc3ccccc3)cccn2c1N(C)C(=O)c1ccc(OC)cc1 | -0.87% (inactive)
CC(C)Nc1nc(NCCOc2ccccc2Cl)c2sccc2n1 | 2.58% (inactive)
O=[N+]([O-])c1ccccc1NCc1ccc(Cl)cc1 | 7.1% (inactive)
